According to PubChem BioAssay (EPA / NIEHS):
Records with an inconclusive call do not appear. Calls of active or inactive are those of the source. The calls were made as follows, unless noted: active = hit-call score of the fitted dose curve at least 0.9, where 1 is the maximum; inactive = score below 0.9.

Key:
[1] = ATG_DR4_LXR_CIS: Attagene CIS-FACTORIAL HepG2 Assay for human Liver X Receptor (LXR), DR4 submotif (AID 2282929); settings: HepG2 Attagene DR4 cis-reporter, mRNA transcription; actives raise or lower the signal
How it was run: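 After transient transfection with multiplexed cis-promoter reporter units, HepG2 cells received test chemicals for 24 h. Reporter mRNA induction, detected by fluorescence after RT-PCR and capillary electrophoresis, was scored relative to DMSO.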

[2] = ATG_M_19_CIS: Attagene CIS-FACTORIAL HepG2 Assay for M19 Transcription Factor (Internal Marker) (AID 2282939); settings: HepG2 Attagene CIS-FACTORIAL M19 internal marker reporter; actives raise or lower the signal
How it was run: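 HepG2 cells transiently transfected with cis-regulated multiple reporter transcription units were dosed for 24 h; reporter mRNA was quantified by RT-PCR, 6-FAM primer-extension labelling, HpaI digestion and capillary electrophoresis, with bidirectional fitting against DMSO baseline.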

[3] = molecular target: Hepatocyte nuclear factor 3-beta (Homo sapiens) (UniProt Q9Y261); assay: ATG_FoxA2_CIS: Attagene CIS-FACTORIAL HepG2 Assay for human Forkhead box A2 (FOXA2) (AID 2282942); settings: HepG2 cis-reporter transcription factor activity, 24 h; actives raise or lower the signal
How it was run: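 Fluorescence signal of reporter cDNA fragments, separated by capillary electrophoresis, reflects endogenous transcription factor activity in transfected HepG2 after 24 h. Both increases and decreases fitted against DMSO.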

[4] = molecular target: Hypoxia-inducible factor 1-alpha (Homo sapiens) (UniProt Q16665); assay: ATG_HIF1a_CIS: Attagene CIS-FACTORIAL HepG2 Assay for human Hypoxia Inducible Factor 1 (HIF1A) (AID 2282951); settings: HepG2 Attagene cis-factorial HIF1a reporter transcription; actives raise or lower the signal
How it was run: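 Endogenous-TF cis reporter readout, human HepG2 cells, 24 h incubation; mRNA detected via RT-PCR and capillary electrophoresis fluorescence; DMSO-normalised bidirectional fitting.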

[5] = molecular target: Hepatocyte nuclear factor 6 (Homo sapiens) (UniProt Q9UBC0); assay: ATG_HNF6_CIS: Attagene CIS-FACTORIAL HepG2 Assay for human Hepatocyte Nuclear Factor 6 (HNF6) (AID 2282952); settings: HepG2 Attagene cis-factorial HNF6 reporter transcription; actives raise or lower the signal
How it was run: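 Multiplexed mRNA reporter assay in transfected HepG2; 24 h dosing; RT-PCR plus capillary electrophoresis fluorescence; DMSO-referenced bidirectional curve fitting.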

[6] = molecular target: Heat shock factor protein 1 (Homo sapiens) (UniProt Q00613); assay: ATG_HSE_CIS: Attagene CIS-FACTORIAL HepG2 Assay for human Heat Shock Transcription Factor 1 (HSE) (AID 2282953); settings: HepG2 HSE cis-reporter, Attagene RNA transcription; actives raise or lower the signal
How it was run: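 HepG2 cells transiently transfected with multiple reporter transcription units under cis-regulatory promoter control, measuring endogenous transcription factor activity. After 24 h chemical exposure, reporter mRNA quantified by RT-PCR, fluorescent labelling, HpaI digestion and capillary electrophoresis; bidirectional fit versus DMSO.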

[7] = ATG_RORE_CIS: Attagene CIS-FACTORIAL HepG2 Assay for human RAR-related Orphan Receptor Element (RORE) (AID 2282959); settings: HepG2 Attagene cis-factorial RORE reporter, mRNA; actives raise or lower the signal
How it was run: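 Measured here: transcript induction of a cis-regulated reporter in HepG2 cells transiently transfected via FuGene 6. After 24 h, RNA was processed by RT-PCR and fluorescent capillary electrophoresis; DMSO defined baseline activity.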

[8] = ATG_Sox_CIS: Attagene CIS-FACTORIAL HepG2 Assay for human SRY-box transcription factor (SOX) (AID 2282960); settings: HepG2 Attagene cis-factorial SOX reporter, mRNA; actives raise or lower the signal
How it was run: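 Using transiently transfected HepG2 cells, reporter transcription driven by cis elements was assessed 24 h after dosing. Signal was fluorescence of capillary-separated RT-PCR products, with DMSO defining baseline activity.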

[9] = ATG_TA_CIS: Attagene CIS-FACTORIAL HepG2 Assay for human TA Basal Promoter (AID 2282964); settings: HepG2 Attagene CIS-factorial TA basal promoter reporter; actives raise or lower the signal
How it was run: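 HepG2 cells transiently transfected with multiplexed cis-promoter reporter units, dosed 24 h. Reporter mRNA measured by RT-PCR, 6-FAM labelling, HpaI digestion and capillary electrophoresis; bidirectional fit versus DMSO baseline, serving as background control.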

[10] = ATG_TGFb_CIS: Attagene CIS-FACTORIAL HepG2 Assay for human Transforming Growth Factor (TGF) (AID 2282967); settings: HepG2 Attagene CIS TGFb reporter, mRNA transcription; actives raise or lower the signal
How it was run: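 HepG2 cells transiently transfected with cis-promoter-driven multiplexed reporter units; 24 h compound exposure. Reporter mRNA measured by RT-PCR, 6-FAM labeling, HpaI digestion and capillary electrophoresis; bidirectional fit versus DMSO baseline.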

[11] = ATG_VDRE_CIS: Attagene CIS-FACTORIAL HepG2 Assay for human Vitamin D Receptor Element (VDRE) (AID 2282968); settings: HepG2 VDRE cis-reporter transcription, actives raise or lower the signal
How it was run: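 Reporter mRNA induction, quantified by capillary electrophoresis of fluorescently labelled RT-PCR products, was read 24 h after dosing HepG2 cells carrying transiently transfected cis-regulated reporter units; gain or loss relative to DMSO.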

[12] = ATG_M_06_TRANS: Attagene TRANS-FACTORIAL HepG2 Assay for M06 Transcription Factor (Internal Marker) (AID 2282983; active = hit-call score of the fitted dose curve at least 0.9, where 1 is the maximum;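 also: reporter transcript level by RT-PCR then capillary electrophoresis fluorescence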); settings: HepG2 Attagene TRANS M06 internal marker reporter
How it was run: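 Cells: HepG2, transient multi-reporter transfection. Exposure: 24 h. Detection: RT-PCR, 6-FAM labelling, HpaI digestion (2 h, 37 °C), capillary electrophoresis. Baseline: DMSO.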

[13] = ATG_NFI_CIS: Attagene CIS-FACTORIAL HepG2 Assay for human Nuclear Factor I (NFI) (AID 2282989); settings: HepG2 cis-regulatory reporter, NFI response element transcription; actives raise or lower the signal
How it was run: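 HepG2 cells transiently transfected with cis-element-driven multiplexed reporter transcription units, dosed for 24 h. Reporter mRNA quantified by RT-PCR, fluorescent labelling, HpaI digestion and capillary electrophoresis; bidirectional fit versus DMSO baseline.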

[14] = molecular target: Myc proto-oncogene protein (Homo sapiens) (UniProt P01106); assay: ATG_Myc_CIS: Attagene CIS-FACTORIAL HepG2 Assay for human Myelocytomatosis (Myc) Proto-Oncogene Transcription Factor (AID 2282990); settings: HepG2, Attagene cis-reporter transcription factor activity; actives raise or lower the signal
How it was run: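 Cells of the HepG2 human liver line bear multiple cis-driven reporter transcription units. Reporter mRNA after 24 h exposure is reverse-transcribed, amplified, labelled and resolved by capillary electrophoresis, with gain- or loss-of-signal fitting relative to DMSO.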

[15] = ATG_NRF2_ARE_CIS: Attagene CIS-FACTORIAL HepG2 Assay for human Nuclear Factor Erythroid 2 Related Factor 2 (NFR2) response to Antioxidant Response Elements (ARE) (AID 2282992); settings: HepG2 Attagene ARE/NRF2 reporter, transcription factor activity; actives raise or lower the signal;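 as to AC50: reporter mRNA level measured by RT-PCR and capillary electrophoresis fluorescence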
How it was run: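 HepG2 cells transiently transfected with multiplexed cis-regulated reporter transcription units measure endogenous transcription factor activity. Reporter mRNA at 24 h is quantified by RT-PCR, fluorescent labelling and capillary electrophoresis, with bidirectional fitting relative to DMSO.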

[16] = molecular target: Cellular tumor antigen p53 (Homo sapiens) (UniProt P04637); assay: ATG_p53_CIS: Attagene CIS-FACTORIAL HepG2 Assay for human p53 Transcription Factor (AID 2282994); settings: HepG2 p53 cis-element reporter, Attagene mRNA; actives raise or lower the signal
How it was run: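 HepG2 cells transiently transfected with multiplexed cis-regulated reporter transcription units read endogenous TF activity. After 24 h compound exposure, reporter mRNA was quantified by RT-PCR, fluorescent labelling, HpaI digestion and capillary electrophoresis; bidirectional fits versus DMSO baseline.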

[17] = molecular target: Transcription factor E2F1 (Homo sapiens) (UniProt Q01094); assay: ATG_E2F_CIS: Attagene CIS-FACTORIAL HepG2 Assay for human E2F Transcription Factor 1 (AID 2282935); settings: HepG2 Attagene cis-reporter, E2F reporter RNA transcripts; actives raise or lower the signal
How it was run: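 Cis-element reporter mRNA induction in transiently transfected HepG2, 24 h exposure. Activity fitted in both directions relative to DMSO negative control.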

[18] = ATG_ISRE_CIS: Attagene CIS-FACTORIAL HepG2 Assay for human Interferon Regulatory Factor 1 (IRF1) binding to an Interferon-Stimulated Response Element (ISRE) (AID 2282948); settings: HepG2 ISRE cis-reporter (Attagene), mRNA transcription readout; actives raise or lower the signal
How it was run: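 HepG2 cells transiently transfected with multiplexed cis-promoter reporter units; after 24 h compound exposure, reporter mRNA quantified by RT-PCR, FAM labelling, HpaI digestion and capillary electrophoresis. Bidirectional fit versus DMSO baseline.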

[19] = molecular target: Nuclear receptor subfamily 1 group I member 2 (Homo sapiens) (UniProt O75469); assay: ATG_PXR_TRANS: Attagene TRANS-FACTORIAL HepG2 Assay for human Pregnane X Receptor (PXR) (AID 2283008; active = hit-call score of the fitted dose curve at least 0.9, where 1 is the maximum)
How it was run: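 HepG2 cells transiently transfected with multiple reporter units, here a PXR-GAL4 chimera driving a GAL4-UAS reporter; 24 h compound exposure. Reporter mRNA measured by RT-PCR, FAM labelling and capillary electrophoresis; gain of signal fitted against DMSO baseline.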

[20] = ATG_CMV_CIS: Attagene CIS-FACTORIAL HepG2 Assay for human CMV (Internal Marker) (AID 2282928); settings: HepG2 CMV promoter reporter, transcription factor profiling; actives raise or lower the signal;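 also: endpoint acts as a background internal control marker rather than a target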
How it was run: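 HepG2 cells transiently transfected with multiple cis-regulated reporter units; 24 h compound exposure. Reporter mRNA quantified by RT-PCR, 6-FAM primer-extension labeling, HpaI digestion and capillary electrophoresis; bidirectional fitting against DMSO baseline.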

Measured: AC50

Sequence of Hypoxia-inducible factor 1-alpha (Homo sapiens) (Q16665 whole entry, looked up): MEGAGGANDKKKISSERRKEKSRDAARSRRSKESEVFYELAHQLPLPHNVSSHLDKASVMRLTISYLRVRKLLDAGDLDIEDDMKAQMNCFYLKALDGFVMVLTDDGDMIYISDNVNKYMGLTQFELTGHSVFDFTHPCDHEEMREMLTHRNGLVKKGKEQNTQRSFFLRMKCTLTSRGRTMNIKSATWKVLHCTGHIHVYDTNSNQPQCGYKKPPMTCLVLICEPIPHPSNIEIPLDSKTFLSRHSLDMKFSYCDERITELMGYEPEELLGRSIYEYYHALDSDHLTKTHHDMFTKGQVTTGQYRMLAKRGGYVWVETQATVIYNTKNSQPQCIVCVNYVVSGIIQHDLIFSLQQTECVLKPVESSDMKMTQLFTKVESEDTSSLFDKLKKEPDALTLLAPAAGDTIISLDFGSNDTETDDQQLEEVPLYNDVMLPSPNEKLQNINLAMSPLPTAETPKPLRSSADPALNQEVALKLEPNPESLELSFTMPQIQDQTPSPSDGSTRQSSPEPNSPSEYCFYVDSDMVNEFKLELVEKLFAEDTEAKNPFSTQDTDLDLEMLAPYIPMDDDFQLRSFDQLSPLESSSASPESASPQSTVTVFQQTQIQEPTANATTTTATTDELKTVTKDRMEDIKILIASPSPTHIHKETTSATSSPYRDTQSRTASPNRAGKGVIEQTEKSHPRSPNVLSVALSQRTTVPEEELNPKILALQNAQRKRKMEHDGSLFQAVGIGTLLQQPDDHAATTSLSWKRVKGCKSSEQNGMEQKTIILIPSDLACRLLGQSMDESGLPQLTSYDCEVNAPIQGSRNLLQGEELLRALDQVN
Sequence of Myc proto-oncogene protein (Homo sapiens) (P01106 whole entry, looked up): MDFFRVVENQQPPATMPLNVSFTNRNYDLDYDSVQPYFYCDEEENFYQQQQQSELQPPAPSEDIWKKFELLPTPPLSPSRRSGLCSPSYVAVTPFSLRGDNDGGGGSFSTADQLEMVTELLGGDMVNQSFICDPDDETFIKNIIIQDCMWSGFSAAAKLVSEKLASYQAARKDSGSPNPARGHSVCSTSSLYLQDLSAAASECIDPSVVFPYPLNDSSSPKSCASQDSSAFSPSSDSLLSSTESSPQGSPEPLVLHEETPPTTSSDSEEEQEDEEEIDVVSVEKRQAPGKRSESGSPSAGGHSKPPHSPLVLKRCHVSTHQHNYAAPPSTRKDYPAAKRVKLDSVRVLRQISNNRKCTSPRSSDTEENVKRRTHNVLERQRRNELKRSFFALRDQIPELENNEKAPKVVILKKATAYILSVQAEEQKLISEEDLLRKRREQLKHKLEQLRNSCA
Sequence of Nuclear receptor subfamily 1 group I member 2 (Homo sapiens) (O75469 whole entry, looked up, the tested form may be a part): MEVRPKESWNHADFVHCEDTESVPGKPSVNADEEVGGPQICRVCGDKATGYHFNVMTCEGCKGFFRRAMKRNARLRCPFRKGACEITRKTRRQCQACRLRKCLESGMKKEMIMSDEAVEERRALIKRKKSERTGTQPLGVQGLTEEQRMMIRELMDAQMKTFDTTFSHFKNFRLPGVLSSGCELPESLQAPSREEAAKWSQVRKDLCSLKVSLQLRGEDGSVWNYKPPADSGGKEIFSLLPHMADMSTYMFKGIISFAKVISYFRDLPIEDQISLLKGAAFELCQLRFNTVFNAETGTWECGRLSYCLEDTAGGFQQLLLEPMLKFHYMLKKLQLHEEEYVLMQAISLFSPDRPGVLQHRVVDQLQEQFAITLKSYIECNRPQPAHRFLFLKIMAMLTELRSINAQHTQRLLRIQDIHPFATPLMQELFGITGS
Sequence of Hepatocyte nuclear factor 6 (Homo sapiens) (Q9UBC0 whole entry, looked up): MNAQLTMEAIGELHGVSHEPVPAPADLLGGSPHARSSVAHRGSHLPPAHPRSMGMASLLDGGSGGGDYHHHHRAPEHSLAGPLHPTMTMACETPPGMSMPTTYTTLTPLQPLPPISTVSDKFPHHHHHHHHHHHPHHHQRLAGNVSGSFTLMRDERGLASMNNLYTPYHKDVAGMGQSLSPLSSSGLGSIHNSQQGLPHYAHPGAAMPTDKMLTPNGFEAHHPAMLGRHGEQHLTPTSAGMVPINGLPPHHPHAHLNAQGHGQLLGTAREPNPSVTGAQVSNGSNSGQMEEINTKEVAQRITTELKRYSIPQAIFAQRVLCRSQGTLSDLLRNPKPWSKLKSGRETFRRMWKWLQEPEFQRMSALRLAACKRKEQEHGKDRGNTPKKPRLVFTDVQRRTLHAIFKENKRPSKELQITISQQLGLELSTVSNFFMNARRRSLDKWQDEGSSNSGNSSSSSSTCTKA
Sequence of Transcription factor E2F1 (Homo sapiens) (Q01094 whole entry, looked up): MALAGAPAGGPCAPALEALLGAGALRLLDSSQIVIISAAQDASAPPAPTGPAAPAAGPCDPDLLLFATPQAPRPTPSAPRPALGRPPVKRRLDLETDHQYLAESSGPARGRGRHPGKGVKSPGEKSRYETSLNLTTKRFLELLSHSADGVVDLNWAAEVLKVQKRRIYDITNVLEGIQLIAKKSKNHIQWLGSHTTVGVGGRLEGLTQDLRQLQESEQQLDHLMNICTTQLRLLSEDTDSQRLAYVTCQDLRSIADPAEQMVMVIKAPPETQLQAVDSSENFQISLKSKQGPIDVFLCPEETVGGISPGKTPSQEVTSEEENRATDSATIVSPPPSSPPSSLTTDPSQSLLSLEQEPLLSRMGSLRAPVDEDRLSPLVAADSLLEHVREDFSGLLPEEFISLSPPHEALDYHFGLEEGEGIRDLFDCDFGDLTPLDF
Sequence of Heat shock factor protein 1 (Homo sapiens) (Q00613 whole entry, looked up): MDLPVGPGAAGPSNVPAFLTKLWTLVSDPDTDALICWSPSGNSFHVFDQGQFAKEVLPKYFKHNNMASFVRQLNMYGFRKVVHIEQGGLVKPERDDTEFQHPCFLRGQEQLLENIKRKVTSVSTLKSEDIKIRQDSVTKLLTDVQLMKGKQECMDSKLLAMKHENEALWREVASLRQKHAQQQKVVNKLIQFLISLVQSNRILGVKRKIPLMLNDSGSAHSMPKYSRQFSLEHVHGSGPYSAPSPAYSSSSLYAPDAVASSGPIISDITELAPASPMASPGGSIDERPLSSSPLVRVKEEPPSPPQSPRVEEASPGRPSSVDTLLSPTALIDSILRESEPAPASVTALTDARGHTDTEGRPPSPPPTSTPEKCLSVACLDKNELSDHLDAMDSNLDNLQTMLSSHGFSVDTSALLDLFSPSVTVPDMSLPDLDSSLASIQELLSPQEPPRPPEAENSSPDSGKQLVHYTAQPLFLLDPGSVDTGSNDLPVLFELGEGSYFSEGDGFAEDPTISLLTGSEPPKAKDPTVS
Sequence of Cellular tumor antigen p53 (Homo sapiens) (P04637 whole entry, looked up): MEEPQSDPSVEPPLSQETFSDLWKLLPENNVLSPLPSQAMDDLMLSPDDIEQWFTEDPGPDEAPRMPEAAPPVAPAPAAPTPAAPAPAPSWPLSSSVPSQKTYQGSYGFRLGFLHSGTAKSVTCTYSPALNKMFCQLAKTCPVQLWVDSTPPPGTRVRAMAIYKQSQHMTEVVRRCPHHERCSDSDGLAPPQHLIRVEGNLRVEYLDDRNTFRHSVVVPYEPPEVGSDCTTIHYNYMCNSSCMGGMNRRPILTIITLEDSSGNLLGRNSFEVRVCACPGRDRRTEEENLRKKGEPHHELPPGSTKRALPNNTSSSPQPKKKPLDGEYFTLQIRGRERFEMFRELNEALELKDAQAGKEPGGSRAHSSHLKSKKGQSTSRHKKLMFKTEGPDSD
Sequence of Hepatocyte nuclear factor 3-beta (Homo sapiens) (Q9Y261 whole entry, looked up, the tested form may be a part): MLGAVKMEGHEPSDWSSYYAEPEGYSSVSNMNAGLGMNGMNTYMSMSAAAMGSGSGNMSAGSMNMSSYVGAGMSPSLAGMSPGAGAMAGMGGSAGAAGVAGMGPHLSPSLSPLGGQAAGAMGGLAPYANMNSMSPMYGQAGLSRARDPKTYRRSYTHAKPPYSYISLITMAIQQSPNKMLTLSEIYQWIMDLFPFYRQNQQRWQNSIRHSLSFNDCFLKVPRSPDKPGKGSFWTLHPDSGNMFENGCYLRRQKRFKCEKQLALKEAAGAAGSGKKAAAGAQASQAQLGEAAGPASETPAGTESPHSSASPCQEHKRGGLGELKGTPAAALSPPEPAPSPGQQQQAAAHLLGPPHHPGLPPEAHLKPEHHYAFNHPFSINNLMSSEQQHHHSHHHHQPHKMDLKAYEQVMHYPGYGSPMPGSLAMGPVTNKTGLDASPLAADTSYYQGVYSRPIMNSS

OCCOCCOCCOCCOCCO
inactive: [1] | [2] | [3] | [4] | [5] | [6] | [7] | [8] | [9] | [10] | [11] | [12] | [13] | [14] | [15] | [16]

Cc1cc2nc3c(=O)[nH]c(=O)nc-3n(C[C@H](O)[C@H](O)[C@H](O)CO)c2cc1C
inactive: [1] | [17] | [3] | [5] | [6] | [7] | [8] | [10] | [12] | [13] | [14] | [15] | [16]

Clc1ccc(Sc2cc(Cl)c(Cl)cc2Cl)cc1
inactive: [1] | [17] | [2] | [3] | [18] | [4] | [5] | [7] | [8] | [9] | [10] | [11] | [12] | [13] | [14] | [15] | [16]
active: [19] 2.22 µM

Cc1cc(O)cc(C)c1Cl
active: [1] 65.4 µM | [4] 48.4 µM | [15] 22.5 µM
inactive: [17] | [3] | [5] | [6] | [7] | [8] | [9] | [10] | [12] | [13] | [14] | [19]

COC(=O)c1ccccc1
inactive: [20] | [1] | [3] | [18] | [4] | [5] | [6] | [7] | [8] | [11] | [12] | [13] | [14] | [15] | [16] | [19]
active: [10] 0.5 µM

Oc1ccc(Cl)cc1C1CCCC1
inactive: [17] | [2] | [3] | [4] | [6] | [7] | [9] | [10] | [12]
active: [1] 43.2 µM | [18] 57.3 µM | [5] 55.6 µM | [8] 37.5 µM | [13] 33.4 µM | [14] 16.6 µM | [15] 12.9 µM | [16] 56.7 µM | [19] 9.24 µM

COc1cccc(OC)c1C(=O)O
inactive: [20] | [1] | [2] | [3] | [18] | [4] | [5] | [6] | [7] | [8] | [9] | [10] | [11] | [12] | [13] | [14] | [15] | [16]

CCCCCCCCCCCCCCCCCC[N+](C)(C)C
inactive: [17] | [18] | [4] | [7] | [9] | [12] | [13] | [16]
active: [1] 6.61 µM | [3] 45.4 µM | [5] 42.2 µM | [6] 43.9 µM | [8] 40.7 µM | [10] 6.12 µM | [11] 6.1 µM | [14] 41.5 µM | [15] 4.81 µM | [19] 25 µM

C=C1CC[C@H]2C[C@@H]1C2(C)C
active: [15] 21.9 µM | [19] 10.4 µM
inactive: [1] | [17] | [2] | [3] | [18] | [4] | [5] | [6] | [7] | [8] | [10] | [11] | [12] | [13] | [14]

Cc1ccccc1S(N)(=O)=O
active: [11] 26.5 µM
inactive: [1] | [17] | [2] | [3] | [18] | [4] | [5] | [6] | [7] | [10] | [12] | [13] | [14] | [15] | [16] | [19]

NCc1ccccc1
inactive: [20] | [1] | [2] | [3] | [18] | [4] | [5] | [6] | [7] | [9] | [10] | [11] | [13] | [14] | [15] | [16]

CC1=CCCC(C)(C)C12CCC(C)O2 (stereo not given)
active: [15] 17.5 µM | [19] 2.53 µM
inactive: [20] | [1] | [3] | [18] | [4] | [5] | [6] | [7] | [8] | [9] | [10] | [12] | [13] | [14] | [16]
